Test results published in PubChem BioAssay AID743291 (Broad Institute, 2014).
Measured potencies and affinities stand elsewhere. Activity calls are given as the source filed them.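 The calls were made as follows: active = signal drop with fitted half-maximal dose at most twice the top valid dose, active in every repeat; inconclusive = repeats disagree, or flat partial inhibition, or poor fit; inactive = inactive in every repeat, including opposite effects.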

Molecular target: Caspase-3 (Homo sapiens) (UniProt P42574)
Test: caspase-3 enzyme inhibitors, selectivity check, dose response, selectivity assay for caspase-6 allosteric inhibitor project, biochemical, fluorescence, cherry-picked samples (AID 743291)
Conditions: Recombinant caspase-3, Z-DEVD-R110 cleavage fluorescence; series mostly up to 35 µM

Chain of Caspase-3 (Homo sapiens) (P42574 whole entry, looked up): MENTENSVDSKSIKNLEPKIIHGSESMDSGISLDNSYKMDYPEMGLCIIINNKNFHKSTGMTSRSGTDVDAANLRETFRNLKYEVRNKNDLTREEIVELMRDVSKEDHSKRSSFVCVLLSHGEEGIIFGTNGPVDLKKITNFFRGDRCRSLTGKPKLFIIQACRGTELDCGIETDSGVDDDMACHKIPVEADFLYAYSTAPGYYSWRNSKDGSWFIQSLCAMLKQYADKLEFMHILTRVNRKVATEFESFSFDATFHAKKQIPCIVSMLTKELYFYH

outcome, inactive:
COc1ccc([N+](=O)[O-])cc1NC(=O)CCS(=O)(=O)c1ccc(Br)cc1, O=C(Nc1ccc2nc3n(c(=O)c2c1)CCCCC3)c1c(F)ccc([N+](=O)[O-])c1F, CCCN(C(=O)c1cccc(-n2cccc2)c1)c1c(N)n(Cc2ccccc2)c(=O)[nH]c1=O, CC(C)(C)c1ccc(NC(=O)COC(=O)c2ccc([N+](=O)[O-])s2)cc1, O=C(COC(=O)c1ccc([N+](=O)[O-])s1)Nc1ccccc1, Cn1cnnc1SCC(=O)Nc1ncc([N+](=O)[O-])s1, Nc1cc(S(=O)(=O)O)cc([N+](=O)[O-])c1O, O=C(O)C1Nc2c(Cl)cc(Cl)c(Cl)c2C2C=CCC12 (configuration not stated), O=C(C[C@@H]1C[C@H]2c3cc(NC(=O)NC4CCCCC4)ccc3O[C@H]2[C@H](CO)O1)NCc1ccccn1, COc1cc(NC(C)CCCN)c2ncccc2c1 (configuration not stated), COc1cc(NC(=O)COC(=O)c2ccc([N+](=O)[O-])s2)cc(OC)c1OC, COc1cc(NCCCCC(C)N)c2nccc(C)c2c1 (configuration not stated), Nc1c(O)cccc1C(=O)O, CO[C@H]1CN(C)C(=O)c2cc(NC(C)=O)ccc2OC[C@@H](C)N(C(=O)CC2CC2)C[C@H]1C, O=C(O)C1CCCCC1C(=O)Nc1cccc(Br)c1 (configuration not stated), CCCSC1=N/C(=C\c2ccc([N+](=O)[O-])o2)C(=O)S1, Cc1ccc(NC(=O)CN(C)C(=O)c2cccc(-n3cccc3)c2)cc1
